# Experimental data as given in the supplement of paper PMC12636033.
# ± gives the standard deviation of the averaged measurements. Over roughly 33,000 sequences, “E-score (rank enrichment, -0.5 to 0.5)” has its median near -0.0028; the highest 2% begin near 0.23. This is one part of a sample in which the highest values are shown more often than they occur.
# Tested on: 2Sb-muMax20 (muMax20 with two 1,3-bis(methyl)benzene Cys staples, A13C/A17C and Q88C/A92C, C-terminal Lys)
# Assay: PBM 8-mer E-score (E-score (rank enrichment, -0.5 to 0.5)); higher = stronger preferential binding
# Protocol: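 Protein binding microarray (universal PBM chip covering all 10-mers in fixed probe flanks) with chemically synthesized human Max(13-93) bHLH-LZ analogs (not full-length Max) bearing noncanonical residues (hArg, Tha, Aib, Nle at 65) and aromatic Cys staples. Read-out per 8-mer (and its reverse complement): E-score (rank-based enrichment, -0.5 to 0.5) and Z-score of median probe intensity.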
row,Sequence,PBM 8-mer E-score
1,AATATTAG,0.178 ± 0.0068
2,ATCGCGAG,0.151 ± 0.049
3,TCGAAGAA,0.0801 ± 0.041
4,ATAGGAGG,-0.0435 ± 0.015
5,CACCCCAG,0.262 ± 0.015
6,AGGCCACT,0.129 ± 0.0082
7,ACTATTAA,0.176 ± 0.026
8,TATATTAA,0.158 ± 0.011
9,AACATGGA,-0.00271 ± 0.005
10,AAATATAA,0.21 ± 0.022
11,TCCTAAGA,-0.186 ± 0.031
12,CGTGGAAG,0.0947 ± 0.13
13,ATACTAAA,0.274 ± 0.073
14,CAAGTTTA,0.151 ± 0.057
15,GCGAGACA,-0.0901 ± 0.089
16,CTGTCTCC,-0.098 ± 0.04
17,ATGTAATA,0.236 ± 0.065
18,CCAATTAC,0.238 ± 0.015
19,AGTAGGGC,0.0716 ± 0.0035
20,CCGCCCCG,0.287 ± 0.1
21,GGATCTAC,-0.141 ± 0.02
22,AGGGGCAA,0.159 ± 0.017
23,TTAATTAA,0.281 ± 0.08
24,TACCGAGA,-0.0899 ± 0.043
25,ATATTAGG,0.287 ± 0.008

row,Sequence,PBM 8-mer E-score
1,CATTCATC,0.0987 ± 0.029
2,ACAAATTA,0.0394 ± 0.025
3,CAGGACCA,-0.196 ± 0.036
4,CTTTACGA,-0.11 ± 0.061
5,ACTTTATC,0.00955 ± 0.014
6,AAAGCGCA,0.0962 ± 0.09
7,AATATATG,0.3 ± 0.004
8,ATTAATAA,0.177 ± 0.038
9,ACGCTTAC,-0.00865 ± 0.0059
10,AAACCCTG,0.029 ± 0.12
11,ACAACCAT,0.266 ± 0.01
12,ACTAAGGC,0.00844 ± 0.07
13,AGCGCCCC,-0.0138 ± 0.11
14,TATTAGAA,0.259 ± 0.036
15,CATGTACA,0.125 ± 0.1
16,ATATTTCC,-0.00852 ± 0.065
17,ATGCTTCC,-0.0299 ± 0.042
18,ATAGCAAT,0.234 ± 0.05
19,ACCCCCAA,-0.148 ± 0.053
20,CCACGTGA,0.377 ± 0.034
21,AAAACCAC,0.121 ± 0.013
22,ACGTTATG,0.2695 ± 0.0015
23,ACCCACCG,0.0752 ± 0.014
24,CTCAAGTC,0.0478 ± 0.02
25,AGCGAAGA,-0.0699 ± 0.084

row,Sequence,PBM 8-mer E-score
1,AGATGCGC,0.0628 ± 0.014
2,GCTGGGAA,-0.192 ± 0.031
3,ACACGTGA,0.3874 ± 0.0005
4,ATGTAATG,0.155 ± 0.013
5,AATAGGGA,0.23 ± 0.0053
6,AAACCTAG,0.000475 ± 0.031
7,ATATCACA,0.112 ± 0.039
8,CCCCGTAG,-0.0497 ± 0.00093
9,CAATCACA,0.0918 ± 0.051
10,CTAACTAA,0.0585 ± 0.065
11,TTAATCAA,0.0337 ± 0.0076
12,GTTCGTAA,-0.00989 ± 0.0088
13,GGTTTGTA,0.0375 ± 0.026
14,CAAGGGGG,-0.105 ± 0.048
15,CTATGATA,0.0532 ± 0.035
16,AACGCGGA,-0.0532 ± 0.04
17,GGGCTTAA,0.0764 ± 0.033
18,CTAAAGCC,0.0237 ± 0.016
19,CCAACGCG,-0.0237 ± 0.021
20,GCCAATTA,0.127 ± 0.041
21,AGGGAAAG,0.06 ± 0.037
22,ATAGTAAA,0.233 ± 0.068
23,CAATGCTC,-0.0184 ± 0.021
24,CATTCGAG,0.0428 ± 0.017
25,AATCTAGA,-0.047 ± 0.028

row,Sequence,PBM 8-mer E-score
1,ATAGAAAC,0.0134 ± 0.036
2,ATATCATA,0.239 ± 0.055
3,CCCCTTCA,0.294 ± 0.014
4,ACCACGTA,-0.0697 ± 0.045
5,ATAAGGAA,-0.0755 ± 0.029
6,GTGTACAA,0.216 ± 0.039
7,GCCCCAAC,0.315 ± 0.0087
8,GTCCATTA,0.107 ± 0.015
9,GCATAATA,0.195 ± 0.083
10,CACTTGAC,-0.0462 ± 0.076
11,CAGCGCGA,-0.0207 ± 0.052
12,TCCGTCCA,-0.0552 ± 0.013
13,CATGCATG,0.349 ± 0.03
14,ACGTGGCT,0.291 ± 0.048
15,ATAGGGAA,0.0733 ± 0.043
16,AAGTGTCC,0.0439 ± 0.046
17,TACATTAA,0.25 ± 0.03
18,TGGGGGAA,0.0145 ± 0.015
19,ATTCTGCG,-0.00613 ± 0.071
20,AGCGAATC,0.0438 ± 0.019
21,CCCCACAG,-0.09771 ± 0.00011
22,ATGGGGAC,0.108 ± 0.083
23,CCCAATTC,0.247 ± 0.0082
24,GCTAAAGA,0.0447 ± 0.088
25,TCCCTTCA,0.0279 ± 0.022

row,Sequence,PBM 8-mer E-score
1,CATAATAG,0.258 ± 0.0042
2,AGCTACTA,0.0815 ± 0.033
3,TACTAATA,0.112 ± 0.037
4,GATAATAA,0.191 ± 0.037
5,CAGTTGAA,0.0124 ± 0.054
6,CAGCAGGC,-0.139 ± 0.04
7,ACCCTCTG,-0.181 ± 0.025
8,GATTATTA,0.1 ± 0.071
9,CTGTTAAC,0.105 ± 0.041
10,ACAATCGG,-0.076 ± 0.075
11,AGGGTCTC,-0.0134 ± 0.094
12,AGCACAGA,0.00824 ± 0.026
13,ATTTTGTG,0.0967 ± 0.078
14,TAATGCGA,0.018 ± 0.0008
15,CCAACACC,-0.11 ± 0.046
16,ATGTGGAA,0.173 ± 0.015
17,AGGGGTGG,0.287 ± 0.046
18,TAATGGGA,0.147 ± 0.011
19,CCGCCCCC,-0.265 ± 0.034
20,CGAGTTAA,0.0575 ± 0.082
21,CTGTTTAA,0.0361 ± 0.028
22,GCCCCACC,0.289 ± 0.051
23,ATTGTATG,0.172 ± 0.066
24,TACCCCAA,0.29 ± 0.036
25,CGTTTCTC,-0.0396 ± 0.11

row,Sequence,PBM 8-mer E-score
1,CCCCCCCG,-0.2 ± 0.13
2,AAAATATG,0.143 ± 0.05
3,AAACCCTC,0.0564 ± 0.037
4,GAGGTATA,0.144 ± 0.025
5,CATATATC,0.13 ± 0.055
6,ATACTAAC,0.191 ± 0.016
7,GCCACTTA,-0.042 ± 0.068
8,GAGTGCAC,-0.0155 ± 0.11
9,AATGTGGG,0.248 ± 0.054
10,GGCTAGCA,0.0623 ± 0.01
11,ATAATCAG,0.198 ± 0.028
12,TCCCAACA,0.0292 ± 0.05
13,GTGAGACA,0.0265 ± 0.039
14,GACTGAGC,-0.267 ± 0.057
15,AATCACGA,-0.0273 ± 0.0012
16,GAGTTCCA,-0.117 ± 0.052
17,AGGGGTGA,0.16 ± 0.05
18,CATCATGA,0.0474 ± 0.048
19,ACGTGTGC,0.2375 ± 0.00032
20,GGAGAGTA,-0.0215 ± 0.08
21,CAATAACG,0.105 ± 0.029
22,CAAAATTA,0.108 ± 0.0041
23,CAGACATG,-0.0511 ± 0.076
24,AATGAGAA,-0.0163 ± 0.03
25,CGGCCCCG,-0.0779 ± 0.064

row,Sequence,PBM 8-mer E-score
1,ATGGCCAT,0.238 ± 0.048
2,GGTTGTTA,0.116 ± 0.038
3,ACGATCTG,-0.0575 ± 0.048
4,ACTGCAGC,0.0488 ± 0.072
5,AACAAAAT,0.275 ± 0.042
6,AAAGGCGA,0.17 ± 0.0091
7,AGGAGGGG,0.297 ± 0.06
8,CCCCCAAA,-0.215 ± 0.027
9,ACTTGGGC,0.0763 ± 0.039
10,CAATAATC,0.189 ± 0.047
11,AGTATTAG,0.147 ± 0.0055
12,ATAAACGC,-0.0771 ± 0.058
13,GTCAATAA,0.075 ± 0.025
14,TCGGACGA,-0.0961 ± 0.011
15,AAAGAGGG,0.0479 ± 0.037
16,ATAATCAA,0.0744 ± 0.015
17,ATTATAAG,0.205 ± 0.057
18,TGCATTAA,0.267 ± 0.01
19,CTGCATTC,0.0548 ± 0.014
20,GCAGCACC,-0.116 ± 0.057
21,CAGGAATA,-0.0263 ± 0.13
22,TCCTGCGA,-0.0443 ± 0.016
